# Test results reported in ChEMBL document CHEMBL2218924, “A broad activity screen in support of a chemogenomic map for kinase signalling research and drug discovery” (Biochem J, 2013).
# Legend:
# [1] = molecular target: Platelet-derived growth factor receptor alpha (Homo sapiens) (UniProt P16234); settings: at 10 µM
# [2] = molecular target: Platelet-derived growth factor receptor beta (Homo sapiens) (UniProt P09619); settings: at 1 µM
# [3] = molecular target: Platelet-derived growth factor receptor beta (Homo sapiens) (UniProt P09619); settings: at 10 µM
# [4] = molecular target: T1, 3-phosphoinositide-dependent protein kinase 1 (Homo sapiens) (UniProt O15530); settings: at 1 µM
# T1 sequence (whole entry): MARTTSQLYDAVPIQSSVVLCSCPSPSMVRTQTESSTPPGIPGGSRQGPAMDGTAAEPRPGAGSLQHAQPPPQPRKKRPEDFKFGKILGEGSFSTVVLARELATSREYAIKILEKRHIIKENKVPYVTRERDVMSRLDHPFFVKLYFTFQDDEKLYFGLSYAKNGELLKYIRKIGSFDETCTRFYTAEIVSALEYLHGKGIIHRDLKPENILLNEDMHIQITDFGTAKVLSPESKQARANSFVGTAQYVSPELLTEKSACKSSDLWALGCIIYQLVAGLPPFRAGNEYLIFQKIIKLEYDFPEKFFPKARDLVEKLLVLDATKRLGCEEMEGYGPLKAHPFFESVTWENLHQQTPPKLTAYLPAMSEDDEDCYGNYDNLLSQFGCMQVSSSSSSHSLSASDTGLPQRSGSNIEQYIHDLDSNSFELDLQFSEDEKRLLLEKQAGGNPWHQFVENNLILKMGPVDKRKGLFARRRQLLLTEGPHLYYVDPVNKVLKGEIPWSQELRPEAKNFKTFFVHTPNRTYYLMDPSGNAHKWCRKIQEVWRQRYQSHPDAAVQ
# [5] = molecular target: T1, 3-phosphoinositide-dependent protein kinase 1 (Homo sapiens); settings: at 10 µM
# [6] = molecular target: RAC-alpha serine/threonine-protein kinase (Homo sapiens) (UniProt P31749); settings: at 1 µM
# [7] = molecular target: RAC-alpha serine/threonine-protein kinase (Homo sapiens) (UniProt P31749); settings: at 10 µM
# [8] = molecular target: Protein kinase C alpha type (Homo sapiens) (UniProt P17252); settings: at 10 µM
# [9] = molecular target: Protein kinase C beta type (Homo sapiens) (UniProt P05771); settings: at 1 µM
# [10] = molecular target: Protein kinase C beta type (Homo sapiens) (UniProt P05771); settings: at 10 µM
# [11] = molecular target: Protein kinase C gamma type (Homo sapiens) (UniProt P05129); settings: at 1 µM
# [12] = molecular target: Protein kinase C gamma type (Homo sapiens) (UniProt P05129); settings: at 10 µM
# [13] = molecular target: Protein kinase C delta type (Homo sapiens) (UniProt Q05655); settings: at 1 µM
# [14] = molecular target: cAMP-dependent protein kinase catalytic subunit alpha (Homo sapiens) (UniProt P17612); settings: at 1 µM
# [15] = molecular target: cAMP-dependent protein kinase catalytic subunit alpha (Homo sapiens) (UniProt P17612); settings: at 10 µM
# [16] = molecular target: RAC-gamma serine/threonine-protein kinase (Homo sapiens) (UniProt Q9Y243); settings: at 1 µM
# [17] = molecular target: RAC-gamma serine/threonine-protein kinase (Homo sapiens) (UniProt Q9Y243); settings: at 10 µM
# [18] = molecular target: Protein kinase C alpha type (Homo sapiens) (UniProt P17252); settings: at 1 µM
# [19] = molecular target: Protein kinase C beta type (Homo sapiens) (UniProt P05771); settings: at 1 µM; remark: listed apart in the source
# [20] = molecular target: Protein kinase C beta type (Homo sapiens) (UniProt P05771); settings: at 10 µM; remark: listed apart in the source
# Sequence of RAC-alpha serine/threonine-protein kinase (Homo sapiens) (P31749 whole entry): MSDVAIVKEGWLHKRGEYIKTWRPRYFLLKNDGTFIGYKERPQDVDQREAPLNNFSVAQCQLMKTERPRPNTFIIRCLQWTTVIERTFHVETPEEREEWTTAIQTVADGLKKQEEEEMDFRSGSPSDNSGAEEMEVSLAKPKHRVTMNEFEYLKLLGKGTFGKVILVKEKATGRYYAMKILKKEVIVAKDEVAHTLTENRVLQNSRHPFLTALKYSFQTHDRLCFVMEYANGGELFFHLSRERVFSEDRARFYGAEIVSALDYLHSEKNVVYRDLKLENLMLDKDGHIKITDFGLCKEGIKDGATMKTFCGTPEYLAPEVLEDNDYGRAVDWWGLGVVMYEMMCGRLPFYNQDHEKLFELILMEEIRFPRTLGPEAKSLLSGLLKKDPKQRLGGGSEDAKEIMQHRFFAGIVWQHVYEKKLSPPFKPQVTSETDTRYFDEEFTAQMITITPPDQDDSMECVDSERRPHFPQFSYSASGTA
# Sequence of Platelet-derived growth factor receptor alpha (Homo sapiens) (P16234 whole entry): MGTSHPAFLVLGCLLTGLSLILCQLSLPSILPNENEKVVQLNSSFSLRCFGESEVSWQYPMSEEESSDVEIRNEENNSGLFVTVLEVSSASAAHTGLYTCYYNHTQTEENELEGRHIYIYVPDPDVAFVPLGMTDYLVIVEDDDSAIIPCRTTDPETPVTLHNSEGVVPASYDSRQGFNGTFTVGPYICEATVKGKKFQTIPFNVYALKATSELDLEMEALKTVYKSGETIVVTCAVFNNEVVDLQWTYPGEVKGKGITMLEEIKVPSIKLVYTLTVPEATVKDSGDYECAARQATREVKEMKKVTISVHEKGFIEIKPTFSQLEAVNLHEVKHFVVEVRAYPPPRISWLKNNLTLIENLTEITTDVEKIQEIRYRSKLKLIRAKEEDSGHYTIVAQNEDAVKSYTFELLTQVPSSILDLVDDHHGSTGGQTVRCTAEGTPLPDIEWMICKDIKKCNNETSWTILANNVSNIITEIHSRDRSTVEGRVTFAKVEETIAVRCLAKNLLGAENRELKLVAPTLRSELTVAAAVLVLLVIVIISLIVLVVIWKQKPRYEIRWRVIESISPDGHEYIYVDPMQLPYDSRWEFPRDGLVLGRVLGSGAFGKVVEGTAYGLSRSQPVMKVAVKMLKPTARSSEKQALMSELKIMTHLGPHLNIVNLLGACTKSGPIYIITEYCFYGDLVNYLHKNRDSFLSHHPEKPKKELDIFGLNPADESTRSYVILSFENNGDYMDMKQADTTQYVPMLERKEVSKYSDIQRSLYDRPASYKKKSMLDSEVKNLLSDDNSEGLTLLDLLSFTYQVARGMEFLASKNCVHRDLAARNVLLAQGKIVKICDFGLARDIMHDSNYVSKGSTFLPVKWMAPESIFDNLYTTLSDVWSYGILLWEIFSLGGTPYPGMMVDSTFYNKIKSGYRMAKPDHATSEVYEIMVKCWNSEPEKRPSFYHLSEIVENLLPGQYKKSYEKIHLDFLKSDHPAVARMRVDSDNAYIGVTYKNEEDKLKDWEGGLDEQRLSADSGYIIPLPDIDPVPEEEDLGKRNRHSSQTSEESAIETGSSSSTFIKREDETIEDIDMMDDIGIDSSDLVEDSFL
# Sequence of RAC-gamma serine/threonine-protein kinase (Homo sapiens) (Q9Y243 whole entry): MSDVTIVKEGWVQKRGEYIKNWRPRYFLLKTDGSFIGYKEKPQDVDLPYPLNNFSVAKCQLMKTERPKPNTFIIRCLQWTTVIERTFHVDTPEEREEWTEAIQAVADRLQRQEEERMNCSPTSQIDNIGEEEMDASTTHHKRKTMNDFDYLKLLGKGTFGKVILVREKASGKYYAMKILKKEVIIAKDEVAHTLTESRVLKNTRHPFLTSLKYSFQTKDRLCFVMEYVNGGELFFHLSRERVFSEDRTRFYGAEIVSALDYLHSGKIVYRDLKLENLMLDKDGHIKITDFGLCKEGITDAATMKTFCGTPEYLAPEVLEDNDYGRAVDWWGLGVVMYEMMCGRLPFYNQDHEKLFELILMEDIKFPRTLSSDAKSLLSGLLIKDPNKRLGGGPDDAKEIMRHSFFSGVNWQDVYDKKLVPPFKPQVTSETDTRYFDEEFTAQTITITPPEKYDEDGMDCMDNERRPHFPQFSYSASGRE
# Sequence of Protein kinase C beta type (Homo sapiens) (P05771 2-671 limits assumed): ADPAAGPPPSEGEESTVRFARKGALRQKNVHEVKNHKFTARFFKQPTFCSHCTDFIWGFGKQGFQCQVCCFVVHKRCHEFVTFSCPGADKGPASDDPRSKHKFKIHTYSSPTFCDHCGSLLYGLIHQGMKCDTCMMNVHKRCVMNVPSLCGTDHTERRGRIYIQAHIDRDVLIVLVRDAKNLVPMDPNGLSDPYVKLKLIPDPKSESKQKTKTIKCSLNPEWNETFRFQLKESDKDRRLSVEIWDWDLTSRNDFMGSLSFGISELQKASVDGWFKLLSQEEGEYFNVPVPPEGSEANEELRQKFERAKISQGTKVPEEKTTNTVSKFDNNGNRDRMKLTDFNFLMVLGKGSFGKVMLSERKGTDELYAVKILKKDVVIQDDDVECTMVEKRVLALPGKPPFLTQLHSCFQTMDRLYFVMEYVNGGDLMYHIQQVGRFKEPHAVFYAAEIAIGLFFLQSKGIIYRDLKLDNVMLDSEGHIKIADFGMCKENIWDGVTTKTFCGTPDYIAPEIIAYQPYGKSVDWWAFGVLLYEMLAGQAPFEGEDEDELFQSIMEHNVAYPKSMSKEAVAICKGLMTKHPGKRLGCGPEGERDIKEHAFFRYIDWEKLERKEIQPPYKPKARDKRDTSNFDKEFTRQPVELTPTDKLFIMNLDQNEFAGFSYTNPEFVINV
# Sequence of Protein kinase C delta type (Homo sapiens) (Q05655 whole entry, looked up): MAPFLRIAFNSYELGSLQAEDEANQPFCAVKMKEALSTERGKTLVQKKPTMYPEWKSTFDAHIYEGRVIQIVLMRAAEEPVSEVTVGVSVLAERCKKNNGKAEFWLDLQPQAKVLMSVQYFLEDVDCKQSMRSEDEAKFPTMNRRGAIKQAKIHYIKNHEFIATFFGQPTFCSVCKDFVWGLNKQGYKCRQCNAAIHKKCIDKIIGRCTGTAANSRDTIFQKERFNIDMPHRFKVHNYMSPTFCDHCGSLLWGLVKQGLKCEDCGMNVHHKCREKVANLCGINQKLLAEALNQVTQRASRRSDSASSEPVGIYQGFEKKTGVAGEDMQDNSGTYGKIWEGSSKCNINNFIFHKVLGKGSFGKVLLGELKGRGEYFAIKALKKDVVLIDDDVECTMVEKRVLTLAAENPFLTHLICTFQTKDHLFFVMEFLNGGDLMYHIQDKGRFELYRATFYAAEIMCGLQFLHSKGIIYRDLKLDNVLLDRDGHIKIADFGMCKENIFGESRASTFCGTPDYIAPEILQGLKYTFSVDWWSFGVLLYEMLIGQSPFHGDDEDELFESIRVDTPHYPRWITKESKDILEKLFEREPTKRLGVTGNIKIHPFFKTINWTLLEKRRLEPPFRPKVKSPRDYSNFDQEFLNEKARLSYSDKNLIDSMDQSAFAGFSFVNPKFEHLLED
smiles,measurement,setting,value
CCc1nc(-c2ccc(OC)cc2)[nH]c1-c1ccncc1,residual activity,[1],109%
same,residual activity,[2],110%
same,residual activity,[3],108%
same,residual activity,[4],110%
same,residual activity,[5],101%
same,residual activity,[6],113%
same,residual activity,[7],108%
same,residual activity,[8],105%
same,residual activity,[9],127%
same,residual activity,[10],105%
same,residual activity,[11],108%
same,residual activity,[12],108%
same,residual activity,[13],107%
O=c1[nH]c2ccccc2n1C1CCN(Cc2ccc(-c3nc4cc5[nH]cnc5cc4nc3-c3ccccc3)cc2)CC1,residual activity,[1],101%
same,residual activity,[2],108%
same,residual activity,[3],96%
same,residual activity,[4],113%
same,residual activity,[5],120%
same,residual activity,[14],97%
same,residual activity,[15],145%
same,residual activity,[6],98%
same,residual activity,[7],90%
same,residual activity,[16],118%
same,residual activity,[17],69%
same,residual activity,[18],104%
same,residual activity,[8],104%
same,residual activity,[9],102%
same,residual activity,[10],93%
same,residual activity,[19],88%
same,residual activity,[20],93%
same,residual activity,[11],108%
same,residual activity,[12],98%
same,residual activity,[13],107%
O=C(O)c1ccc2c3c1cccc3c(=O)n1c3ccccc3nc21,residual activity,[6],111%
same,residual activity,[7],100%
O=c1c2ccccc2[nH]c(=S)n1CCN1CCC(=C(c2ccc(F)cc2)c2ccc(F)cc2)CC1,residual activity,[6],112%
same,residual activity,[7],107%
Nc1n[nH]c2nnc(-c3c(-c4ccccc4)nn4ccccc34)cc12,residual activity,[6],111%
same,residual activity,[7],99%
O=C1c2ccccc2-c2nc3nnnn3nc21,residual activity,[1],111%
same,residual activity,[2],120%
same,residual activity,[3],111%
same,residual activity,[4],121%
same,residual activity,[5],116%
same,residual activity,[6],103%
same,residual activity,[7],112%
same,residual activity,[16],117%
same,residual activity,[17],100%
same,residual activity,[19],101%
COc1cc2ncnc(Nc3ccc(Oc4ccccc4)cc3)c2cc1OC,residual activity,[6],108%
same,residual activity,[7],107%
N/C(=N\[N+](=O)[O-])N/N=C\c1ccc(-c2cccc([N+](=O)[O-])c2)o1,residual activity,[1],54%
same,residual activity,[2],100%
same,residual activity,[3],60%
same,residual activity,[16],77%
same,residual activity,[17],77%
same,residual activity,[11],91%
same,residual activity,[12],94%
c1cc(-c2cnn3cc(-c4ccc(OCCN5CCCCC5)cc4)cnc23)ccn1,residual activity,[1],3%
same,residual activity,[2],27%
same,residual activity,[3],4%
same,residual activity,[5],84%
same,residual activity,[14],71%
same,residual activity,[15],32%
same,residual activity,[9],118%
same,residual activity,[10],104%
CN[C@@H]1C[C@H]2O[C@@](C)([C@@H]1OC)n1c3ccccc3c3c4c(c5c6ccccc6n2c5c31)C(=O)NC4,residual activity,[4],1%
same,residual activity,[5],0%
COc1cc2ncnc(Nc3ccc(NC(=O)c4ccccc4)cc3)c2cc1OC,residual activity,[6],105%
same,residual activity,[7],110%
COc1cc2ncnc(Nc3ccc(OCc4ccccc4)cc3)c2cc1OC,residual activity,[1],57%
same,residual activity,[2],106%
same,residual activity,[3],89%
same,residual activity,[4],119%
same,residual activity,[5],114%
same,residual activity,[14],88%
same,residual activity,[6],104%
same,residual activity,[7],122%
same,residual activity,[16],99%
same,residual activity,[17],103%
same,residual activity,[18],117%
same,residual activity,[8],114%
same,residual activity,[9],123%
same,residual activity,[10],106%
same,residual activity,[19],105%
same,residual activity,[20],101%
same,residual activity,[11],105%
same,residual activity,[12],108%
same,residual activity,[13],104%
Cc1nc(-c2ccccc2)c(-c2ccncc2)o1,residual activity,[6],110%
same,residual activity,[7],102%
N#C/C(=C(\N)Sc1ccc(N)cc1)c1ccccc1C(F)(F)F,residual activity,[6],112%
same,residual activity,[7],108%
Cn1c2ccccc2c2c3c(c4c5ccccc5n(CCC#N)c4c21)CNC3=O,residual activity,[6],106%
same,residual activity,[7],105%
COc1ccc(CNc2nc(N(CCO)CCO)nc3c2ncn3C(C)C)cc1,residual activity,[6],118%
same,residual activity,[7],111%
Cc1ccc(NC2=CC(=O)c3sc(C)nc3C2=O)cc1,residual activity,[6],111%
same,residual activity,[7],107%
CC#CC(=O)Nc1cc2c(Nc3ccc(F)c(Cl)c3)ncnc2cn1,residual activity,[6],101%
same,residual activity,[7],107%
Nc1ncnc2c1c(-c1ccc(Oc3ccccc3)cc1)cn2C1CCCC1,residual activity,[6],105%
same,residual activity,[7],111%
Oc1ccc(-c2nc(-c3ccc(F)cc3)c(-c3ccncc3)[nH]2)cc1,residual activity,[6],113%
same,residual activity,[7],112%
CO[C@H]1[C@@H](OC)C[C@H](C)[C@@H](OC)C2=CC(=O)C=C(NC(=O)/C(C)=C/C=C/[C@H](OC)[C@@H](OC(N)=O)/C(C)=C/[C@@H]1C)C2=O,residual activity,[6],112%
same,residual activity,[7],114%
O=C1NC(=O)/C(=C\c2ccc3nccnc3c2)S1,residual activity,[6],106%
same,residual activity,[7],108%
Nc1nc(Nc2ccc(S(N)(=O)=O)cc2)nn1C(=O)c1c(F)cccc1F,residual activity,[6],104%
same,residual activity,[7],103%
O=C1Nc2cc(Br)ccc2/C1=C1/Nc2ccccc2/C1=N\O,residual activity,[6],114%
same,residual activity,[7],107%
COc1ccc(C(=O)Nc2sc3c(c2C(N)=O)CCCC3)cc1OC,residual activity,[6],103%
same,residual activity,[7],109%
O=C1c2ccccc2-[n+]2ccc3c([nH]c4ccccc43)c21,residual activity,[6],108%
same,residual activity,[7],107%
Cc1ccc(S(=O)(=O)/C=C/C#N)cc1,residual activity,[6],107%
same,residual activity,[7],112%
CC(C)(C)n1nc(Cc2cccc3ccccc23)c2c(N)ncnc21,residual activity,[6],96%
same,residual activity,[7],107%
Nc1ncnc2[nH]nc(Nc3ccc(F)cc3)c12,residual activity,[6],111%
same,residual activity,[7],109%
COc1cc2ncnc(Nc3ccc(O)c(Br)c3)c2cc1OC,residual activity,[6],107%
same,residual activity,[7],105%
CC[n+]1c(/C=C/N(C)c2ccccc2)n(-c2ccccc2)c2ccc(-c3nc4ccccc4s3)cc21,residual activity,[6],99%
same,residual activity,[7],107%
COc1cc2c(cc1OC)-c1n[nH]c(Nc3cccc(F)c3)c1C2,residual activity,[6],107%
same,residual activity,[7],107%
Oc1n[nH]c2nnc(-c3c(-c4ccccc4)nn4ccccc34)cc12,residual activity,[6],105%
same,residual activity,[7],111%
O=[N+]([O-])c1ccc(-c2nc(-c3ccc(F)cc3)c(-c3ccncc3)[nH]2)cc1,residual activity,[6],112%
same,residual activity,[7],103%
O=c1cc(N2CCOCC2)oc2c1ccc1ccccc12,residual activity,[6],103%
same,residual activity,[7],106%
O=C1NC(=O)/C(=C/c2ccc3c(c2)OC(F)(F)O3)S1,residual activity,[6],102%
same,residual activity,[7],111%
C[C@@H](N)[C@H]1CC[C@H](C(=O)Nc2ccncc2)CC1,residual activity,[6],88%
same,residual activity,[7],76%
CCN(CC)CCCCN1c2ccccc2Oc2ccc(Cl)cc21,residual activity,[6],104%
same,residual activity,[7],104%
CO[C@@H]1[C@H](N(C)C(=O)c2ccccc2)C[C@H]2O[C@]1(C)n1c3ccccc3c3c4c(c5c6ccccc6n2c5c31)C(=O)NC4,residual activity,[6],97%
same,residual activity,[7],99%
O=C1Cc2c([nH]c3ccc([N+](=O)[O-])cc23)-c2ccccc2N1,residual activity,[6],104%
same,residual activity,[7],104%
COc1ccc(S(=O)(=O)N(CCO)c2ccccc2CN(C)C/C=C/c2ccc(Cl)cc2)cc1,residual activity,[6],116%
same,residual activity,[7],112%
COc1ccc2c(c1)c(C1=C(c3c[nH]c4ccccc34)C(=O)NC1=O)cn2CCCN(C)C,residual activity,[6],110%
same,residual activity,[7],120%
COc1ccc(CNC(=O)Nc2ncc([N+](=O)[O-])s2)cc1,residual activity,[6],116%
same,residual activity,[7],106%
O=c1cc(-c2cccc3c2Sc2ccccc2S3)oc(N2CCOCC2)c1,residual activity,[6],99%
same,residual activity,[7],103%
